# How the values were obtained:
# DCAMKL3 = tested on: T1, DCAMKL3
# T1 construct: gene DCLK3
# DRAK2 = tested on: T2, DRAK2
# T2 construct: gene STK17B
# 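Note: kd values determined as follow-up on hits from a single-replicate KINOMEscan panel screen.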
compound,measurement,setting,value
CC[C@@H]1CO[C@H](C(=O)Nc2ccccc2)CN1c1cc(-c2ccc3c(N)n[nH]c3c2)nc(NC)n1 [GSK2376236],Kd,DCAMKL3,570 nM
CNc1nc(-c2ccc3c(N)n[nH]c3c2)cc(N2C[C@@H](C(=O)Nc3ccccc3)CC[C@H]2C)n1 [GSK2298859],Kd,DRAK2,83 nM
COc1ccc(Nc2nccc(N3CCC(NC(=O)C(C)c4ccc(Cl)cc4)CC3)n2)cc1 (stereo not shown) [GSK1379812],Kd,DYRK1A,> 10000 nM
CNc1cc(-c2ccc3c(N)n[nH]c3c2)nc(N)n1 [GSK2224810],Kd,DYRK2,33 nM
Cn1cncc1-c1cc2c(Nc3ccc(OCc4ccccc4)cc3)ncnc2cn1 [GW281179],Kd,EGFR,10 nM
Cc1ccc(NC(=O)c2ccc(Cl)cc2)cc1-c1ccc(C(=O)Nc2ccncc2)cc1 [GSK1398467],Kd,EPHA3,> 10000 nM
Cc1ccc(-c2nc(Nc3ccncc3)c3ccccc3n2)s1 [GSK189015],Kd,EPHA5,> 10000 nM
